Data from the supplement of paper PMC13380429.
Structures can show the parent of a compound that is named as a salt.

How the values were obtained:
[1] = system: Vero E6 infected with SARS-CoV-2; assay: morphology score (similarity to uninfected cells); higher = more like uninfected cells; conditions: 24 h
[2] = system: Vero E6 infected with SARS-CoV-2; assay: SARS-CoV-2 infection rate relative to infected DMSO; higher = more infection, active = 60 or less; conditions: 24 h

| SMILES | morphology score [1] | SARS-CoV-2 infection rate [2] |
| --- | --- | --- |
| O=Nc1c(-c2c(O)[nH]c3ccccc23)[nH]c2ccccc12 [indirubin-3-monoxime] (0.833333 µM) | 0.00718 | 106% (inactive) |
| CNCCc1cnc[nH]1 [N-alpha-methylhistamine-dihydrochloride] (10 µM) | -0.0409 | 110% (inactive) |
| CC(N)C12CC3CC(CC(C3)C1)C2 (configuration not stated) [rimantadine] (10 µM) | 0.136 | 102% (inactive) |
| O=C(NCCO)c1cc(C(=O)NCCO)cc(C(=O)NCCO)c1 (10 µM) | 0.0411 | 102% (inactive) |
| CC(=O)[C@H]1CC[C@H]2[C@@H]3C[C@H](C)C4=CC(=O)CC[C@]4(C)[C@H]3[C@@H](O)C[C@]12C [medrysone] (10 µM) | 0.0629 | 106% (inactive) |
| O=C(O)CC1CC(c2ccccc2)=NO1 (configuration not stated) (10 µM) | -0.0313 | 116% (inactive) |
| O=S1(=O)CCN(CN2CCS(=O)(=O)NC2)CN1 [taurolidine] (10 µM) | -0.0437 | 109% (inactive) |
| CCCCCCCCCCCCC[N+](C)(C)Cc1ccccc1 [benzalkonium] (10 µM) | 0.0369 | 105% (inactive) |
| O=c1[nH]c2ccccc2n1CCCN1CCC(n2c(=O)[nH]c3cc(Cl)ccc32)CC1 [domperidone] (10 µM) | 0.00154 | 110% (inactive) |
| O=C(O)c1ccc(-n2nc(-c3ccccc3O)nc2-c2ccccc2O)cc1 [deferasirox] (0.833333 µM) | 0.0304 | 114% (inactive) |
| CC(C)(C)NCC(O)c1cc(Cl)c(N)c(C(F)(F)F)c1 (configuration not stated) [mabuterol] (10 µM) | -0.0501 | 107% (inactive) |
